The record followed here is PubChem BioAssay AID720517 (National Center for Advancing Translational Sciences (NCATS), 2013).

Structures are written as SMILES. Inconclusive results are not listed. Where a call stands in place of a potency, no number is given. The source made the active and inactive calls. The call rests on the fitted dose curve; in most records, active means well fitted activation curve with a large enough effect; inconclusive means small, poorly fitted or top-dose-only effect; inactive means flat fitted curve, though single readings scatter.

This assay is described as follows: qHTS for Inhibitors of Cell Surface uPA Generation: FP59 Counterscreen for Cherry-picked Compounds. The conditions noted are these: FP59 anthrax toxin cytotoxicity counterscreen, cells; series mostly up to 115 µM. (In general: qHTS replaces the single test concentration by a dilution series.)
As for `CCCC1=NN(C(=O)Cc2ccc(OC)cc2)C(O)(C(F)(F)F)C1` (stereo not given), the Potency result was “inactive”.
Turning to `O=C(O)CC1(CC(=O)NCc2ccc(Cl)cc2)CCCCC1`, the Potency entry is “inactive”.
The entry for `CNS(=O)(=O)c1cc(-c2nnc(Nc3ccc(CC(N)=O)cc3)c3ccccc23)ccc1C` is “inactive”; for `CC(C)(C)OC(=O)C[C@@H]1C/C=C\C[C@@H](CC(=O)N(CCO)Cc2ccccc2)C(=O)N[C@H](Cc2c[nH]c3ccccc23)COC1=O` it is “inactive”.
Regarding `O=C(C[C@@H]1C/C=C\C[C@H](Cc2ccc(F)cc2)C(=O)OC[C@H]2CCCN2C1=O)N[C@H](CO)Cc1ccccc1`, the Potency entry is “inactive”.
With `Cc1nnc2ccc(-c3ccc(NS(=O)(=O)c4ccc(Cl)s4)cc3)nn12`, the Potency entry was “inactive”.
For the compound `Cc1ccccc1C(=O)Nc1ccccc1N1CCCCC1`, the Potency entry is “inactive”.
The entry for `COC(=O)CCNS(=O)(=O)c1ccc2nsnc2c1` is “inactive”.
Regarding `CCOCc1nnc(NC(=O)C2CCN(C(=O)C3CC(=O)N(c4ccc(C)cc4)C3)CC2)s1` (stereo not given), the Potency result is “inactive”.
With `COc1ccccc1C(=O)NCCC(=O)NCC(c1ccc(F)cc1)N1CCOCC1` (stereo not given), the Potency result was “inactive”.
To `O=C(Cn1cnc2c(OCc3ccccc3)ncnc21)NCCCN1CCCC1=O` belongs “inactive”.
`CCN(CC)c1ccc(C=NCCc2ccc(S(N)(=O)=O)cc2)cc1`: the Potency entry is “inactive”.
To `COc1cccc(CNC(=O)C2CCCN(S(=O)(=O)c3ccc4c(c3)C(C)(C)C(=O)N4C)C2)c1` (stereo not given) belongs “inactive”; to `CC(C)Cn1cnc2c(N)nc3ccccc3c21`, “inactive”; to `C[C@H](O)[C@@H]1C(=O)N2CCc3ccc(-c4cccc(F)c4)cc3[C@@H]2C[C@@H]1N(C)C(=O)C(C)(C)C`, “inactive”.
